# Reference: ChEMBL document CHEMBL3988442, “University of Dundee, Small-Polar-MMV Screening Library” (2021)
# Screen size: about 48,000 compounds; about 13,000 (27%) showed an effect of 50% or more. The list shows a part of the results.
# System: Wolbachia pipientis
# Assay: Anti-Wolbachia Cell-Based Screen
# Assay type: functional
# Design: scale not given: in the data most compounds retested in dose-response had high values
# Conditions: 5 µM
row,Compound,Percent Effect [%]
1,CN(C)CCO[C@@H]1CC[C@H]2[C@H]1OCCN2C(=O)c1ccc(F)cc1.O=C(O)C(F)(F)F,97.45
2,CCN(C)C[C@@H]1CN(Cc2cccc(Cl)c2)C[C@@H]1CO,-21.33
3,Cc1ncc(CNC(=O)Nc2cc(C(F)(F)F)c[nH]c2=O)s1,-11.29
4,O=C(Nc1ccnc(OC2CCOC2)c1)C1CCC1 (stereo not given),-17.8
5,CCOC(=O)CCNC(=O)N1CCCC(CNC(=O)c2ccco2)C1 (stereo not given),4.582
6,CNC(=O)c1cnc2n1CCN(C(=O)Cc1ccccn1)C2,-2.51
7,Cc1cc(C)n(CC2CCCN2C(=O)c2ccc3[nH]nnc3c2)n1 (stereo not given),-17
8,Cc1cc(C2CCCN2C(=O)CN2CC3(CCNCC3)OC2=O)on1 (stereo not given),8.935
9,Cc1ccc(N2C[C@H](C(=O)N3CCOCC3)[C@@H]3CCO[C@@H]3C2)nn1,-2.103
10,Cc1cc(C2CCCCN2C(=O)CN2C(=O)OC(C)(C)C2=O)no1 (stereo not given),120.5
11,CCC(=O)N1CCCCC1c1nc(O)c2c(n1)CN(C(=O)C1CC1)CC2 (stereo not given),109.8
12,COc1ccccc1N1CCN(C(=O)CCn2ccnc2C)CC1(C)C,3.273
13,Cc1ccc(N2C(=O)N[C@@H]3CCN(C(=O)C4CC4)[C@@H]3C2=O)cc1,11.16
14,COc1ccc(CN2C[C@H]3CN(C(=O)c4ccno4)CCN3C2=O)cc1,-1.817
15,CC(C)c1cc(N[C@H](C(N)=O)C(C)C)n2nccc2n1,-22.97
16,O=C(N[C@@H]1CCNC[C@H]1O)c1cc(F)cc(Cl)c1,0.509
17,CC(C)N(C)S(=O)(=O)N(C)Cc1cnn(C)c1,-10.04
18,CC(C)(C)C(C#N)NC(=O)c1ccc(Oc2cccnc2)cc1 (stereo not given),2.212
19,Cc1ccc(CN2CC[C@H]3C[C@@H](c4nc(C5CC5)cs4)O[C@@H]3C2)o1,-2.385
20,CC(C)CS(=O)(=O)CC(=O)NC(C)c1nnc2n1CCC2 (stereo not given),85.29

row,Compound,Percent Effect [%]
1,Cn1ccc(C(=O)NC2CCC23CCN(C(=O)c2ccnnc2)CC3)c1 (stereo not given),9.055
2,NC(=O)C1CN(C(=O)Nc2ccccc2Oc2ccccc2Cl)CCO1 (stereo not given),94.62
3,COc1ccc(NC(=O)Cn2nc(C)c(C)cc2=O)cc1,-2.265
4,Cc1nn(C)c(C)c1C1CCCN1Cc1nc2ccccc2o1 (stereo not given),33.14
5,NC(=O)C(NC(=O)c1cc(Cl)c[nH]1)c1ccccc1 (stereo not given),10.72
6,NC(=O)C1CN(C(=O)Nc2ccccc2N2CCCCCC2)CCO1 (stereo not given),3.966
7,Cc1cc(C(=O)N(C)S(=O)(=O)C(C)C)ccc1F,-2.598
8,CN(C)C(C)(C)CNCc1cn(C)nc1-c1cccnc1.Cl,8.677
9,CC(=O)N1CC[C@H]2CC(=O)N(C3CCCCC3)CC[C@H]2C1,-3.423
10,CCC(=O)Nc1ccc(C(C)Nc2nc3c(cnn3C)c(=O)[nH]2)cc1 (stereo not given),-8.968
11,O=C(O)[C@@H]1CN(C2CCCC2)C[C@H]1C1CC1,-8.244
12,O=C(NCCN1CCCC1)c1nc2c(o1)CN(C(=O)c1cccnc1)C2.O=C(O)C(F)(F)F.O=C(O)C(F)(F)F,-5.766
13,COc1ccccc1C(=O)Nc1cc(CC(C)C)nn1C,100.2
14,CCOCCCNC(=O)CN(c1cccc(F)c1)S(C)(=O)=O,112.7
15,CC(C)(C)c1ccc(=O)n(CN2CCCC(C(F)(F)F)C2)n1 (stereo not given),-4.138
16,COCC1CC2(CCNCC2)CN1Cc1csc(C)n1.O=C(O)C(F)(F)F.O=C(O)C(F)(F)F (stereo not given),-1.413
17,CC(C)c1nccn1C1CCCN(C(=O)c2ccnc(N(C)C)c2)C1 (stereo not given),-0.8202
18,N#Cc1c(F)cccc1N1CCN(S(=O)(=O)c2cccs2)CC1,-7.537
19,Cc1nc(CN2CC(CO)Oc3ccccc32)sc1C (stereo not given),-1.227
20,COCCCS(=O)(=O)N1CCN(Cc2cccn2C)CC1,-42.29

row,Compound,Percent Effect [%]
1,CS(=O)(=O)C1CCN(S(=O)(=O)c2ccc(F)c(F)c2)CC1,110.6
2,CN1CCCC(c2nc3c([nH]2)CC(C)(C)CNC3=O)C1 (stereo not given),-16.77
3,O=C(c1ccc2occc2c1)N1CCC(C(=O)O)(n2cccn2)CC1,17.51
4,CS(=O)(=O)NC1CCN(C(=O)COCc2ccccc2)CC1,-3.192
5,CCN(CC)C(=O)c1ccc(Cl)c(NC(=O)c2cc(C(C)C)on2)c1,105.3
6,Cc1cnn(CC(=O)N2CCC3(CCC(=O)N(CCCO)C3)CC2)c1,-87.52
7,CCn1nc2c(cc1=O)CN(Cc1nc(-c3ccsc3)no1)CC2,-2.212
8,CC(NC(=O)CCc1cccc(OC2CCCC2)c1)c1nncn1C (stereo not given),-2.207
9,CC1CN(CC(=O)NCCc2ccncc2)Cc2ccccc2O1 (stereo not given),-8.36
10,Cc1cc(CCC(=O)N2CC[C@H](O)C2)ccc1Br,2.583
11,Cc1nc[nH]c1CN1CCCC(CNC(=O)c2ccc(N)nc2)C1 (stereo not given),-15.92
12,O=c1[nH]nc2c(S(=O)(=O)N3CCCCC3)cccn12,132.6
13,CC(C)(C)c1ncc2c(n1)CN(C(=O)C(C)(C)n1cccc1)C2,2.811
14,Cc1ncsc1CN1CCOC(C)(C(=O)N2CCOCC2)C1 (stereo not given),106.3
15,CS(=O)(=O)NC[C@@H]1OC[C@H]2CN(C(=O)c3cnccn3)CC[C@H]21,-5.14
16,COc1cc(C)nc(N2CCN(C(=O)CNC(C)(C)C)CC2)n1,-7.081
17,CC(C)Cc1cc(C(=O)N2CCC[C@H]2C(=O)N2CCOCC2)on1,-13.85
18,Cc1nc(CC(=O)N2CCCCC2c2ccn3ccnc3n2)cs1 (stereo not given),-8.343
19,CCn1cc(CN2CCCN(C(=O)c3ccoc3)CC2)cn1,93.78
20,NC(=O)C1CCN(C(=O)c2cccn2Cc2cccs2)CC1,117.1
